This passage reports growth inhibition results from PubChem BioAssay (NCI).

Molecules are shown by their SMILES. About 79,000 compounds went through this panel and 15% of them were active in at least one assay; those are over-represented in the sample as a whole. A number with no mark means an inactive call. The source made the active and inactive calls. Cut-off read from the data, not from the text of the source: active = growth inhibition above about 70%; inactive = the rest.

The first experiment in a line: NCI Yeast Anticancer Drug Screen. Data for the cln2 rad14 strain (AID 165).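 Note: 0% = growth equal to vehicle treated cultures.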 Conditions: S. cerevisiae cln2 rad14 strain, at 50.0 µM, stronger effect = higher value. The procedure, abridged: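 Yeast carrying cln2 and rad14 alterations (cell cycle control and DNA damage repair) were exposed to compounds. Growth inhibition was measured against vehicle-treated controls.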
As for `CCCCCCCCCC1OCC(C)O1` (stereo not given), the growth inhibition was 4%.
As to `O=[N+]([O-])c1ccc2c(c1)/C(=C/c1ccc(O)cc1)c1ccccc1-2`, the growth inhibition is 86.8% (active).
Consider `COc1cc2c(cc1OC(C)=O)C(=O)C(Br)(Br)CCC2`, for which the growth inhibition was 94.2% (active).
On to `COC(=O)c1cc2c(oc1=O)-c1ccccc1N(C=O)C2`, for which the growth inhibition is -55.8%.
As to `CC(=O)Nc1ccc(S(=O)(=O)/N=C2\C=CC(=O)c3ccccc32)cc1`, the growth inhibition was -43.4%.
Turning to `C/C(=N/NC(=S)N(C)C)c1ccccc1O`, the growth inhibition was 77.9% (active).
For `CC(CN(C)C)C(=O)/C=C/c1c(Cl)cccc1Cl` (stereo not given), the growth inhibition was 29.4%.
In the case of `N#CC(O)C(Br)(Br)Br` (stereo not given), the growth inhibition is 21.9%.
`C=Cc1cc(N=Nc2ccc([N+](=O)[O-])cc2)ccc1N(C)C`: the growth inhibition is -25.9%.
As for `Cc1cccnc1NC(=S)Nc1ccccc1Cl`, the growth inhibition was 85.8% (active).
On the same count and under the same terms, next, `O=C1C=CC(=O)c2c(O)c(N3CCC[C@@H]3CO)c(Cl)c(O)c21`: 30.2%; `Cc1cc(C(=O)O)c(C)c2c1sc1ccccc12`: 42%; `COc1cccc2c1OC(c1ccc(Cl)cc1)C([N+](=O)[O-])=C2` (stereo not given): 81.8% (active).
Consider `CC1=C(C(=O)Nc2cccc(Cl)c2)C(c2ccccc2F)C(C(=O)Nc2cccc(Cl)c2)=C(C)N1`, for which the growth inhibition was 85.1% (active).
Consider `Cc1ccc(C2C(O)=C(c3ccccc3)Sc3ccc(C)cc32)cc1` (stereo not given), for which the growth inhibition was 23.2%.
Regarding `CC(=O)Oc1ccc(C)c(C(C)C(Cl)(Cl)Cl)c1` (stereo not given), the growth inhibition is 52.5%.
Take `CCCC(=O)Oc1ccc(-c2ccc(Br)cc2)cc1`: the growth inhibition is 90.2% (active).
As for `CCCCC#CCOC(=O)c1cc([N+](=O)[O-])cc([N+](=O)[O-])c1`, the growth inhibition was 99.3% (active).
`COC(=O)c1ccc(Cl)c(Cl)c1`: the growth inhibition is 75.3% (active).
Take `Cc1cc(Br)c2ccccc2c1N`: the growth inhibition was 84.8% (active).
Take `C=C1N(S(=O)(=O)c2ccc(C)cc2)C(=O)OCC12CCCC2`: the growth inhibition is 8.9%.
On the same count and under the same terms, the value for `CCCCCCCCN=C(N)c1ccc(C(=O)OCC2CCCCC2)cc1` was 99.5% (active); that for `Nc1ccc2ccc3cccc4ccc1c2c34` was 62.5%; that for `C=C(Br)CN(CC(=C)Br)C(C)=O` was -45.4%.
Consider `[Ce+3].[Cl-].[O-]/N=C(\c1ccccc1)c1ccccn1.[O-]/N=C(\c1ccccc1)c1ccccn1.[O-]/N=C(\c1ccccc1)c1ccccn1`, for which the growth inhibition is 76.7% (active).
On to `O=CCCCc1cc2c(cc1Br)CCC2`, for which the growth inhibition is 72.2% (active).
Same read-out and setting: the value for `C1=C(CC2=C[P+](c3ccccc3)(c3ccccc3)C=C(c3ccccc3)O2)OC(c2ccccc2)=C[P+]1(c1ccccc1)c1ccccc1` was 85.4% (active).
Regarding `CC/C=C(\C)CC(C)O` (stereo not given), the growth inhibition was 59.7%.
`CCC(c1ccc(Cl)cc1)C(C#N)c1ccc(Cl)cc1` (stereo not given): the growth inhibition is 11.4%.
For the molecule `CN1/C(=C/C=C/C(I)=C/C=C/C2=[N+](C)c3ccccc3C2(C)C)C(C)(C)c2ccccc21`, the growth inhibition is 79.4% (active).
Regarding `Nc1ccc(N)c2c1C(=O)c1ccccc1C2=O`, the growth inhibition is 6.9%.
On to `CN1C=COC1N=C1CCCCC1` (stereo not given), for which the growth inhibition was 16.6%.
Still for that read-out and setting: next, `Clc1ccc(Cc2nc3ccccc3s2)c(Cl)c1`: 91.5% (active).
Same read-out and setting: the value for `O=CC1(c2ccc(Cl)cc2)NC(=O)NC1=O` (stereo not given) was 83% (active); that for `O=C(CSc1nnc(-c2ccc(N=Cc3ccc(Cl)cc3)cc2)o1)Nc1ccc(Cl)cc1Cl` was 91.2% (active); that for `O=C(Oc1ccccc1)C1CCCCC1C(=O)Oc1ccccc1` (stereo not given) was -2.35%.
Turning to `O=C(O)Cc1ccc2c(c1O)C(=O)c1ccccc1C2=O`, the growth inhibition was 57.5%.
Take `O=[N+]([O-])c1cccc(F)c1O`: the growth inhibition was 0.25%.
On to `CCc1nc2c(O)ccc(O)c2nc1C`, for which the growth inhibition was 59.4%.
Turning to `COC(=O)N/N=C(/CC1(O)C(=O)Nc2ccccc21)c1ccc(Cl)cc1Cl` (stereo not given), the growth inhibition was 92.3% (active).

The nature of the next experiment: NCI Yeast Anticancer Drug Screen. Data for the bub3 strain (AID 167). To be noted: S. cerevisiae bub3 mutant strain, at 5.0 µM (retest, dose inferred, filed as 0.5), stronger effect = higher value. Put shortly: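 Steps: expose the mutant yeast strain to compound; grow alongside vehicle-treated cultures; measure growth; express inhibition against the vehicle cultures.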
For the molecule `CCCCCCCCCC1OCC(C)O1` (stereo not given), the growth inhibition is 7%.
For `O=[N+]([O-])c1ccc2c(c1)/C(=C/c1ccc(O)cc1)c1ccccc1-2`, the growth inhibition was -2%.
As for `COc1cc2c(cc1OC(C)=O)C(=O)C(Br)(Br)CCC2`, the growth inhibition is 10%.
Still for that read-out and setting: the value for `COC(=O)c1cc2c(oc1=O)-c1ccccc1N(C=O)C2` was -16%; that for `CC(=O)Nc1ccc(S(=O)(=O)/N=C2\C=CC(=O)c3ccccc32)cc1` was 5%.
Turning to `C/C(=N/NC(=S)N(C)C)c1ccccc1O`, the growth inhibition was -29%.
Consider `CC(CN(C)C)C(=O)/C=C/c1c(Cl)cccc1Cl` (stereo not given), for which the growth inhibition is -1%.
Take `N#CC(O)C(Br)(Br)Br` (stereo not given): the growth inhibition is -1%.
The same measure, in the same setting: next, `C=Cc1cc(N=Nc2ccc([N+](=O)[O-])cc2)ccc1N(C)C`: 2%; `Cc1cccnc1NC(=S)Nc1ccccc1Cl`: 18%.
For the molecule `O=C1C=CC(=O)c2c(O)c(N3CCC[C@@H]3CO)c(Cl)c(O)c21`, the growth inhibition was 21%.
On to `Cc1cc(C(=O)O)c(C)c2c1sc1ccccc12`, for which the growth inhibition is -11%.
Consider `COc1cccc2c1OC(c1ccc(Cl)cc1)C([N+](=O)[O-])=C2` (stereo not given), for which the growth inhibition was 97% (active).
As for `CC1=C(C(=O)Nc2cccc(Cl)c2)C(c2ccccc2F)C(C(=O)Nc2cccc(Cl)c2)=C(C)N1`, the growth inhibition was 56%.
The same measure, in the same setting: next, `Cc1ccc(C2C(O)=C(c3ccccc3)Sc3ccc(C)cc32)cc1` (stereo not given): -4%; `CC(=O)Oc1ccc(C)c(C(C)C(Cl)(Cl)Cl)c1` (stereo not given): -6%; `CCCC(=O)Oc1ccc(-c2ccc(Br)cc2)cc1`: 39%.
In the case of `CCCCC#CCOC(=O)c1cc([N+](=O)[O-])cc([N+](=O)[O-])c1`, the growth inhibition was 96% (active).
Consider `COC(=O)c1ccc(Cl)c(Cl)c1`, for which the growth inhibition is 12%.
`Cc1cc(Br)c2ccccc2c1N`: the growth inhibition is 1%.
The same measure, in the same setting: the value for `C=C1N(S(=O)(=O)c2ccc(C)cc2)C(=O)OCC12CCCC2` was -16%; that for `CCCCCCCCN=C(N)c1ccc(C(=O)OCC2CCCCC2)cc1` was 98% (active); that for `Nc1ccc2ccc3cccc4ccc1c2c34` was -2%.
Take `C=C(Br)CN(CC(=C)Br)C(C)=O`: the growth inhibition is 14%.
The same measure, in the same setting: next, `[Ce+3].[Cl-].[O-]/N=C(\c1ccccc1)c1ccccn1.[O-]/N=C(\c1ccccc1)c1ccccn1.[O-]/N=C(\c1ccccc1)c1ccccn1`: 41%; `O=CCCCc1cc2c(cc1Br)CCC2`: 23%.
As for `C1=C(CC2=C[P+](c3ccccc3)(c3ccccc3)C=C(c3ccccc3)O2)OC(c2ccccc2)=C[P+]1(c1ccccc1)c1ccccc1`, the growth inhibition is 32%.
Same read-out and setting: the value for `CC/C=C(\C)CC(C)O` (stereo not given) was 1%; that for `CCC(c1ccc(Cl)cc1)C(C#N)c1ccc(Cl)cc1` (stereo not given) was 6%.
Take `CN1/C(=C/C=C/C(I)=C/C=C/C2=[N+](C)c3ccccc3C2(C)C)C(C)(C)c2ccccc21`: the growth inhibition was -2%.
As for `Nc1ccc(N)c2c1C(=O)c1ccccc1C2=O`, the growth inhibition is 0%.
In the case of `CN1C=COC1N=C1CCCCC1` (stereo not given), the growth inhibition is 18%.
Regarding `Clc1ccc(Cc2nc3ccccc3s2)c(Cl)c1`, the growth inhibition was 43%.
With `O=CC1(c2ccc(Cl)cc2)NC(=O)NC1=O` (stereo not given), the growth inhibition is -1%.
Still for that read-out and setting: the value for `O=C(CSc1nnc(-c2ccc(N=Cc3ccc(Cl)cc3)cc2)o1)Nc1ccc(Cl)cc1Cl` was 12%; that for `O=C(Oc1ccccc1)C1CCCCC1C(=O)Oc1ccccc1` (stereo not given) was -9%; that for `O=C(O)Cc1ccc2c(c1O)C(=O)c1ccccc1C2=O` was 0%.
As for `O=[N+]([O-])c1cccc(F)c1O`, the growth inhibition is 0%.
As to `CCc1nc2c(O)ccc(O)c2nc1C`, the growth inhibition is -63%.
In the case of `COC(=O)N/N=C(/CC1(O)C(=O)Nc2ccccc21)c1ccc(Cl)cc1Cl` (stereo not given), the growth inhibition was 8%.
